Experiments:
Test in all cases: DAPPL (digital affinity profiling via proximity ligation, sequencing); 10 mM Tris-HCl pH 7.5, 50 mM NaCl, 1 mM DTT, 4% glycerol, room temperature, 30 min; GST-TFs on glutathione beads, 16-mer random dsDNA library, 0.1% formaldehyde crosslink after washing; high values mean tight binding
Settings in all cases: protein: recombinant; tags: N-terminal GST; dsDNA, one strand shown
ELK1 = target: T1, ELK1 (Homo sapiens, UniProt P19419 1-428)
T1 sequence: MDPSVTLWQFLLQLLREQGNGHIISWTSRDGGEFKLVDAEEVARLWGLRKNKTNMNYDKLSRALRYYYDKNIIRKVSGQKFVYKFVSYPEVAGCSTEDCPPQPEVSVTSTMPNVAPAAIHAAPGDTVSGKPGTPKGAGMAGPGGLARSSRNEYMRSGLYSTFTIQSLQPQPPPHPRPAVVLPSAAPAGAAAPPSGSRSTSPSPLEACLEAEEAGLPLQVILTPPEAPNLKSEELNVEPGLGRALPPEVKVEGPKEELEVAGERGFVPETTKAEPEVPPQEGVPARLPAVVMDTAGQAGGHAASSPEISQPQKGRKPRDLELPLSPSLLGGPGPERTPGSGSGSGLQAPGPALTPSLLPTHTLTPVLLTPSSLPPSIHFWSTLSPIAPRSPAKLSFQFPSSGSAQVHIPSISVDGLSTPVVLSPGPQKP
How it was run: (§1)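 A tag-only sample was pooled with DNA-barcoded human transcription factors that had been expressed in yeast as GST fusions and captured on glutathione beads. The pools were incubated for 30 min at room temperature with 200 nmole of a random double-stranded 16-mer DNA library in Tris/NaCl/DTT/glycerol buffer, then washed, crosslinked with 0.1% formaldehyde, proximity-ligated (BsaI/T4 ligase, 1 h, 37 °C), PCR-amplified and sequenced on an Illumina NextSeq500. Binding signal is each hexamer's read frequency for a factor divided by its frequency for the tag-only sample.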

GABPA = target: T2, GABPA (Homo sapiens, UniProt Q06546 1-454)
T2 sequence: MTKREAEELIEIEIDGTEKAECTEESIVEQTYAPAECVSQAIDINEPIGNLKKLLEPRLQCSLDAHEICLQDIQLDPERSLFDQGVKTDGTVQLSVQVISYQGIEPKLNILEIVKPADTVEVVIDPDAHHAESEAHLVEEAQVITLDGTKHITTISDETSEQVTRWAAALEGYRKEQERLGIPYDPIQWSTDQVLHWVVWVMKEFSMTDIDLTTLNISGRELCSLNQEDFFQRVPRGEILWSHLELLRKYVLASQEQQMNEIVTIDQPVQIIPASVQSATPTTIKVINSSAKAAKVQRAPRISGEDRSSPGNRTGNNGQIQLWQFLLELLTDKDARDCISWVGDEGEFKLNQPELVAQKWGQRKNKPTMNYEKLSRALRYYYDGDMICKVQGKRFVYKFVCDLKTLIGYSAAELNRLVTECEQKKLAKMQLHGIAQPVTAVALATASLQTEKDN
How it was run: as §1

ERG = target: T3, ERG (Homo sapiens, UniProt P11308 1-479)
T3 sequence: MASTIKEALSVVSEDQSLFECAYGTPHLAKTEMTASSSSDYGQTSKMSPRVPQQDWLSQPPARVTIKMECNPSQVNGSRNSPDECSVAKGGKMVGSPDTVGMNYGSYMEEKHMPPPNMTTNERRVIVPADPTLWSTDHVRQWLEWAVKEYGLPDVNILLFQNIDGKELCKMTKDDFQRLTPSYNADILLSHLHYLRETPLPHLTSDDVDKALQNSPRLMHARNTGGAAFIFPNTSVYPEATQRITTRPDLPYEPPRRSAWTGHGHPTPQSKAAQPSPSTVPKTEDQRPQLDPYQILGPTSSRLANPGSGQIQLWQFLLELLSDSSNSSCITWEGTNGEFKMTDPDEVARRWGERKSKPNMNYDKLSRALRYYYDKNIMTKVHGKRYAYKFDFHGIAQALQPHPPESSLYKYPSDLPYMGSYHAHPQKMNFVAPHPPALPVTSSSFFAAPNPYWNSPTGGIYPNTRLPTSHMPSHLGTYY
How it was run: as §1

ELF1 = ELF1 (Homo sapiens, UniProt P32519 1-619)
How it was run: as §1

EHF = target: T4, EHF (Homo sapiens, UniProt Q9NZC4 1-300)
T4 sequence: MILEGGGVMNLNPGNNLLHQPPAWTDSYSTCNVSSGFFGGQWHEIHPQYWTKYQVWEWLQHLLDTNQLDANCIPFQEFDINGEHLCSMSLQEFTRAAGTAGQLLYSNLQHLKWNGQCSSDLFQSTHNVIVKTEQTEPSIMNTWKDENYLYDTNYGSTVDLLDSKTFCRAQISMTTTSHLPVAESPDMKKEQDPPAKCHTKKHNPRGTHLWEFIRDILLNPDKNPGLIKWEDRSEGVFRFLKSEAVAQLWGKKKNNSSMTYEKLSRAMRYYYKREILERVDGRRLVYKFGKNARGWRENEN
How it was run: as §1

SPIB = SPIB (Homo sapiens, UniProt Q01892 1-262)
How it was run: as §1

FEV = target: T5, FEV (Homo sapiens, UniProt Q99581 1-238)
T5 sequence: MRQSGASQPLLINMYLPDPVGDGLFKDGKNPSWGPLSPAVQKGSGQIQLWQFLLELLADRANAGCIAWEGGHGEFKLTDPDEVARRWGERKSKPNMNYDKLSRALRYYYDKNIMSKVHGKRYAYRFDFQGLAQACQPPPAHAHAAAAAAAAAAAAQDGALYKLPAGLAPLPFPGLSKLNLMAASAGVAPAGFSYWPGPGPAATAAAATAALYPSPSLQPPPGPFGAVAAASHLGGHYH
How it was run: as §1

ETV5 = ETV5 (Homo sapiens, UniProt P41161 1-510)
How it was run: as §1

ELF4 = ELF4 (Homo sapiens, UniProt Q99607 1-663)
How it was run: as §1

ELK4 = target: T6, ELK4 (Homo sapiens, UniProt P28324-2 1-405)
T6 sequence: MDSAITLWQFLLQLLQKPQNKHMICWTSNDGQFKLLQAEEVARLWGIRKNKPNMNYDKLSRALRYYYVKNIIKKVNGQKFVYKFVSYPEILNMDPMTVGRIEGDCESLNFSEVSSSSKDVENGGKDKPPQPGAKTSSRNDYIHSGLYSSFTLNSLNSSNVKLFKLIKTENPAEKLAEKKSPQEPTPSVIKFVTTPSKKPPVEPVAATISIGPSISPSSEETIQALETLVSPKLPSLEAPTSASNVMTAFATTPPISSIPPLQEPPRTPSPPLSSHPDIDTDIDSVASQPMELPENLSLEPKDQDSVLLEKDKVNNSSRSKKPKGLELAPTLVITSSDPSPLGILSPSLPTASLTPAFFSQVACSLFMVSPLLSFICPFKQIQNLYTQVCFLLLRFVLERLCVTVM
How it was run: as §1

ELF1, sequence (P32519 whole entry): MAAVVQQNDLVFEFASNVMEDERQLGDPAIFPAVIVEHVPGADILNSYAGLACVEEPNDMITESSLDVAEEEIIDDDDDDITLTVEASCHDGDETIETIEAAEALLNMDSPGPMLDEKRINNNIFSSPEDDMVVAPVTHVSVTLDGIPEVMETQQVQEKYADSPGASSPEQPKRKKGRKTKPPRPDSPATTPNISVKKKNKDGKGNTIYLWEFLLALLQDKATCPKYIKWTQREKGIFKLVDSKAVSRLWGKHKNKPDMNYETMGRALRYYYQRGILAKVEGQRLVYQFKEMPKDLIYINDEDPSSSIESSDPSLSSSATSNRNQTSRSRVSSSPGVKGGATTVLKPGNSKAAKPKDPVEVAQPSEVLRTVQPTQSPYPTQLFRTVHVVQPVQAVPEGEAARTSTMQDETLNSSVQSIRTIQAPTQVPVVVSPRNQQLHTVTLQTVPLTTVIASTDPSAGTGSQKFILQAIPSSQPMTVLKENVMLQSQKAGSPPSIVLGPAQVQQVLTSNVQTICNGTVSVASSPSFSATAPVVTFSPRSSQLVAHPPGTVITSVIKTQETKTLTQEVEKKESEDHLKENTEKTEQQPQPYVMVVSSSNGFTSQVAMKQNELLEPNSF
SPIB, sequence (Q01892 whole entry): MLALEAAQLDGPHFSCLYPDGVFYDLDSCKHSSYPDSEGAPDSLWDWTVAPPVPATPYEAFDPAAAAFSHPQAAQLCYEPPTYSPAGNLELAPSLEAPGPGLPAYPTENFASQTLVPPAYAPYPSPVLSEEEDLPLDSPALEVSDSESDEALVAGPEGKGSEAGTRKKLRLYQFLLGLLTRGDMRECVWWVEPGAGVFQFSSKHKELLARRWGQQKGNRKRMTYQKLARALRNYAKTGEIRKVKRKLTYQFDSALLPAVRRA
ELF4, sequence (Q99607 whole entry): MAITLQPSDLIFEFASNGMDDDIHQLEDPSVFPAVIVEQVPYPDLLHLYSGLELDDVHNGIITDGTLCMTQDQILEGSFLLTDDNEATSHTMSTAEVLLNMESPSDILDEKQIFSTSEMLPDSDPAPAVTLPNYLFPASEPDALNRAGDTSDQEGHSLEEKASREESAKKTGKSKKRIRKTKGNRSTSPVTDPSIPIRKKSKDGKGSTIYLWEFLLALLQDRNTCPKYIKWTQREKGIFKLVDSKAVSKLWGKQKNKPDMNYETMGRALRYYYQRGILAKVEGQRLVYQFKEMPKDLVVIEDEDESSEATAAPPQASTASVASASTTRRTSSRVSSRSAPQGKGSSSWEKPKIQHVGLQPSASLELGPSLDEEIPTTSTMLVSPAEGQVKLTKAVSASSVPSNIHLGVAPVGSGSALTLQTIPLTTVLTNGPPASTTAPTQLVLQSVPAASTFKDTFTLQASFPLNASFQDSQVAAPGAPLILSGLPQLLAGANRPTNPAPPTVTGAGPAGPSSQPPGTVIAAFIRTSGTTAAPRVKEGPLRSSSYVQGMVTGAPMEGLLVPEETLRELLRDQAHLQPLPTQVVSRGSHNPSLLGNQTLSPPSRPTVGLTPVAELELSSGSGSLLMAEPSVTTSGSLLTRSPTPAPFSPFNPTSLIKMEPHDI
ETV5, sequence (P41161 whole entry): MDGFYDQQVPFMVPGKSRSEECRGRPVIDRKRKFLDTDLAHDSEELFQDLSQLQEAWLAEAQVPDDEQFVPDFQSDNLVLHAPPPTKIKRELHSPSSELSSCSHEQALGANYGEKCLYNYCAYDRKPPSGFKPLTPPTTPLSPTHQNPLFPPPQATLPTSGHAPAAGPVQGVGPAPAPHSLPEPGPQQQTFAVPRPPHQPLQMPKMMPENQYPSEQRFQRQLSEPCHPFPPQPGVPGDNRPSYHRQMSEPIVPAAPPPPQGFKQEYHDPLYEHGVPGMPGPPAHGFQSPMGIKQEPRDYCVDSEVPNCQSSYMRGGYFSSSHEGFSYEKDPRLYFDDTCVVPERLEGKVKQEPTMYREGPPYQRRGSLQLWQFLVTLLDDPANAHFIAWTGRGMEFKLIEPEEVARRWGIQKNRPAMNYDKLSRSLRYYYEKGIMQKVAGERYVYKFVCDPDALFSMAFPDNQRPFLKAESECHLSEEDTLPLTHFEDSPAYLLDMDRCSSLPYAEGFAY

Sequence: CCCAAA
- binding signal (ELK1): 1.15 fold enrichment (6-mer frequency, TF over GST control)
- binding signal (GABPA): 1.17 fold enrichment (6-mer frequency, TF over GST control)
- binding signal (ERG): 1.13 fold enrichment (6-mer frequency, TF over GST control)
- binding signal (ELF1): 1.18 fold enrichment (6-mer frequency, TF over GST control)
- binding signal (EHF): 1.12 fold enrichment (6-mer frequency, TF over GST control)
- binding signal (SPIB): 1.14 fold enrichment (6-mer frequency, TF over GST control)
- binding signal (FEV): 1.08 fold enrichment (6-mer frequency, TF over GST control)
- binding signal (ETV5): 1.07 fold enrichment (6-mer frequency, TF over GST control)
- binding signal (ELF4): 1.17 fold enrichment (6-mer frequency, TF over GST control)
- binding signal (ELK4): 1.06 fold enrichment (6-mer frequency, TF over GST control)
